In PubChem BioAssay (NCI):
About 83,000 compounds went through this panel and 20% of them were active in at least one assay; those are over-represented in the sample as a whole.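 Single-concentration screen, 48 h exposure, 96-well plates. Endpoint: percent growth. Below 10 = active.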 Unmarked numbers belong to inactive results. Calls of active or inactive are those of the source.

Experiments:
Test in all cases: NCI-60 one-dose screen, 48 h (100 = growth as untreated, 0 = no growth, -100 = all killed)
Settings in all cases: 10 µM unless noted
DU-145 prostate = test system: DU-145 prostate
K-562 leukemia = test system: K-562 leukemia
MALME-3M melanoma = test system: MALME-3M melanoma
MDA-MB-231 breast = test system: MDA-MB-231 breast
RXF 393 renal = test system: RXF 393 renal
SF-268 CNS = test system: SF-268 CNS
SF-295 CNS = test system: SF-295 CNS
SF-539 CNS = test system: SF-539 CNS
UACC-257 melanoma = test system: UACC-257 melanoma
M14 melanoma = test system: M14 melanoma
HCT-15 colon = test system: HCT-15 colon
HT29 colon = test system: HT29 colon
SNB-19 CNS = test system: SNB-19 CNS
U251 CNS = test system: U251 CNS
PC-3 prostate = test system: PC-3 prostate
SK-MEL-5 melanoma = test system: SK-MEL-5 melanoma
UACC-62 melanoma = test system: UACC-62 melanoma
LOX IMVI melanoma = test system: LOX IMVI melanoma
SK-MEL-28 melanoma = test system: SK-MEL-28 melanoma
SNB-75 CNS = test system: SNB-75 CNS

Row | Structure (SMILES) | growth (DU-145 prostate) | growth (K-562 leukemia) | growth (MALME-3M melanoma) | growth (MDA-MB-231 breast) | growth (RXF 393 renal) | growth (SF-268 CNS) | growth (SF-295 CNS) | growth (SF-539 CNS) | growth (UACC-257 melanoma) | growth (M14 melanoma) | growth (HCT-15 colon) | growth (HT29 colon) | growth (SNB-19 CNS) | growth (U251 CNS) | growth (PC-3 prostate) | growth (SK-MEL-5 melanoma) | growth (UACC-62 melanoma) | growth (LOX IMVI melanoma) | growth (SK-MEL-28 melanoma) | growth (SNB-75 CNS)
1 | NCCNC(=O)c1cccc(COc2ccccc2NC(=O)c2cc(Br)c(Br)[nH]2)c1 | 96.3% | -16.3% (active) | 98.9% | 91.4% | 93.4% | 61.9% | 88.3% | 96.2% | 116% | 102% | 72.7% | 101% | 71.1% | 77.5% | 82.1% | 98.9% | 96.8% | -30.8% (active) | 102% | 
2 | CCc1nnc(NC(=O)c2cc(-c3ccc(Cl)cc3Cl)oc2C)s1 | 93.5% | 86% | 88.3% | 91.5% | 109% | 89.3% | 94.2% | 92.4% | 103% | 93.3% | 70.5% | 89.7% | 79.7% | 29.5% | 82.7% | 97.8% | 73.2% | 74.4% | 102% | 
3 | COc1ccc(C(=NNS(=O)(=O)c2ccc(C)cc2)c2ccccc2)cc1OC | 103% | 94.3% | 87.7% | 91.2% | 105% | 95.5% | 87.7% | 105% | 96.5% | 102% | 96.6% | 103% | 94.6% | 96.1% | 93% | 97.6% | 70.3% | 106% | 108% | 
4 | COc1ccc(-c2nc(C#N)c(N3CCC(S(=O)(=O)N4CCOCC4)CC3)o2)cc1 | 100% | 98.8% | 107% | 95.1% | 108% | 94.2% | 102% | 97.5% | 109% | 109% | 105% | 101% | 96.9% |  |  | 97.1% | 96.3% | 100% | 99% | 103%
5 | N#C/C(=C\c1ccc(-c2ccc(Cl)cc2)o1)C(=O)Nc1ncc(Cc2ccc(Br)cc2)s1 | 9.81% (active) | 42.7% | -34.1% (active) | 3.41% (active) | 33.1% | 33.2% | -2.23% (active) | 1.63% (active) | 46.6% | 10.2% | 15.3% | 7.27% (active) | 3.38% (active) |  | 9.73% (active) | 51.9% | 1% (active) | -69.7% (active) | 11% | 
6 | O=C(CCCCCCNC(=O)C(O)(O)C(F)(F)F)Nc1ccc(Cl)cc1 | 17.6% | 14.4% | 9.88% (active) | 36.2% | -23.7% (active) | 22% | 0.336% (active) | 28.6% | 31% | 34.4% | 39.1% | 5.13% (active) | 31.7% | 13.9% | 35.3% | -28% (active) | -18.8% (active) | 4.18% (active) | 27% | 
7 | CCCCSC1=C(Cl)CN(c2ccc(Cl)cc2)C1=O | 106% | 82.6% | 103% | 104% | 109% | 105% | 93% | 85.2% | 107% | 96.5% | 96.1% | 105% | 93.3% | 93.6% | 98.4% | 98.3% | 93.4% | 62.4% | 102% | 
8 | Cc1ccc(S(=O)(=O)NCCCNc2nc(Nc3ccc(N4CCN(C)CC4)cc3)nc3ccsc23)cc1 | 42.7% | 13.3% | -87.9% (active) | 23% | -59.3% (active) | 42% | -41.6% (active) | -80.8% (active) | -73.2% (active) | -69.6% (active) | 3% (active) | -61.8% (active) | 58.7% | 6.58% (active) | 63.5% | -84.1% (active) | -48.3% (active) | -77.6% (active) | -84.5% (active) | 
